# Bioassay records: PubChem, National Center for Advancing Translational Sciences (NCATS)
# TGFb inhibitor – blocks TGF-b signaling; actives 1.2% (n = 410,000); HepG2 CAGA-GFP TGF-b/SMAD3 reporter, GFP fluorescence, 18 h; TGF-beta stimulated, 500 pg/mL final; Potency, µM (doses to about 46.1 µM), inactives show top-dose activity, negative = inhibition, actives largely listed as inhibitors; AID 588855; note: % is set by controls: 0 for no effect and ±100 for the full control effect; nearly all actives have a fitted effect of over 65% in size
#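 First, reporter cells (HEPG2 CAGA-GFP) rested 2 h at 37 degrees C. Next, compounds were pinned in and TGF-beta added to 500 pg/mL final. After 18 h, GFP was imaged per cell and summed per well.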
# HT1080NT lethal – kills 2HG-producing HT-1080-NT fibrosarcoma cells; HT-1080-NT fibrosarcoma viability, CellTiter-Glo ATP luminescence, 48 h; Potency, µM (top dose mostly 46.1 µM), for the others: top-dose activity, negative = less viability, hits mostly cytotoxic; actives 1.6% (n = 360,000);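 note: NT is the 2HG producing partner of a matched IDH1 knockdown line; 0% = DMSO-treated cells and -100% = media-only wells without cells; nearly all actives have a fitted effect of over 55% in size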
#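 Viability by CellTiter-Glo luminescence after 48 h compound exposure at 37C of HT-1080-NT cells (750/well, RPMI, 5% FBS). % activity scaled between DMSO wells and medium-only wells, then curve-fitted and categorized by curve class.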
# DT40 TDP1 CPT – DT40-hTDP1 cell growth loss with CPT; Potency, µM (titrated, usually from 46.2 µM), inactives show at the top dose activity change, negative = growth inhibition, most hits filed as inhibitors; chicken DT40 Tdp1-/-;hTDP1 cells + 20 nM CPT, ATP luminescence, 48 h; actives 12% (n = 420,000); AID 686979; note: % is set by controls: 0 for no effect and ±100 for the full control effect; nearly all actives have a fitted effect of over 55% in size
#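 Chicken DT40 Tdp1-/- cells stably complemented with human TDP1 were seeded at 400 cells/well in medium containing 20 nM camptothecin, exposed to pin-transferred compounds, and grown at 37 °C for at least 48 hr. Viability was read as ATP luminescence.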
# HT1080 IDH1KD tx – toxicity to HT-1080 IDH1 knockdown cells (counter line). actives 2% (n = 360,000). Potency, µM (doses to about 46.1 µM), without a hit: top-dose activity, negative = toxicity, most hits filed as cytotoxic. AID 686971. HT-1080 IDH1 knockdown viability, ATP luminescence, 48 h;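 note: 0% = DMSO wells and -100% = cell-free medium wells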
#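 In this qHTS, HT-1080 cells depleted of IDH1 are exposed for 48 h at 37 °C to compound titrations. Toxicity is scored from CellTiter-Glo luminescence, with DMSO as full viability and medium alone as none.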
# TDP1 cell noCPT – qHTS for Inhibitors of human tyrosyl-DNA phosphodiesterase 1 (TDP1): qHTS in cells in absence of CPT. AID 686978, 2013. Potency, µM (top dose mostly 46.2 µM), without a hit: at the top dose activity change, negative = growth inhibition, most hits filed as inhibitors. DT40 Tdp1-/- hTDP1 cells, no CPT, ATP luminescence, 48 h. actives 15% (n = 420,000); note: % is set by controls: 0 for no effect and ±100 for the full control effect; nearly all actives have a fitted effect of over 55% in size
#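 No-CPT arm: Tdp1-/-;hTDP1 DT40 cells (400/well) plus compounds, incubated ≥48 hr at 37 °C. Readout CellTiter-Glo luminescence.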
# HepG2 tox – counter-screen for TGF-b inhibitors: cytotoxicity in HepG2 cells. HepG2 CAGA-GFP viability, ATP luminescence, 18 h. Potency, µM (series often up to 46.1 µM), for the others: top-dose activity change, negative = cytotoxicity, actives largely listed as cytotoxic. actives 0.76% (n = 410,000). AID 588856
#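 HepG2 CAGA-GFP cells (1000/well, DMEM with 1% FBS) received compound, then TGF-beta at 500 pg/mL final, and were incubated 18 hours at 37 degrees C. Viability was read by CellTiter-Glo luminescence. Media-only wells were set as complete cell-killing and DMSO as no toxicity.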
# Active calls of the source: *; ? = inconclusive; . = no result shown; [ ] = remark or other dose. This is a sample that favours compounds with a hit; in the whole collection about 17% have one here. Calls come from the whole dose curve; as a rule, active = well fitted curve in the direction sought with a large enough effect; inconclusive = small, poorly fitted or top-dose-only effect, or another doubt; inactive = no such curve, though single readings can be large; an effect the other way counts as inactive or inconclusive. Potency is the fitted concentration of half-maximal effect.
SMILES,TGFb inhibitor,HT1080NT lethal,DT40 TDP1 CPT,HT1080 IDH1KD tx,TDP1 cell noCPT,HepG2 tox
COC(=O)c1ccc(C(=O)N2CCCC(Nc3ccc(C(C)C)cc3)C2)cc1 (stereo not drawn),-16%,11%,-25%,-2%,-20%,-4%
COc1ccc(Nc2ncc(C(=O)O)c3ccccc23)cc1,-2%,10%,-7%,9%,-4%,7%
COc1cc(N=Cc2c(CO)cnc(C)c2O)cc(OC)c1OC,23%,-2%,1%,-5%,-17%,5%
CCCC(O)(c1ccc(CC)cc1)C(CN1CCOCC1)c1ccccc1 (stereo not drawn),?,33µM*,16µM*,21µM*,18µM*,-28%
CCOC(=O)/C=c1\s/c(=C\c2ccc3cc(OC)ccc3c2)c(=O)n1CC(=O)NCC1CCCO1 (stereo not drawn),7%,12%,9.2µM*,17%,6.5µM*,-2%
O=[N+]([O-])c1ccc(-c2nc(-c3cccs3)c(-c3cccs3)[nH]2)cc1,-12%,?,12µM*,-18%,12µM*,-48%
COC(=O)c1sc(-c2ccc(Cl)cc2)cc1N,10%,-11%,1%,-17%,-1%,-2%
CCCCC1=CC2=C(c3ccco3)C(=O)C(C)(OC(=O)c3ccc(OC)cc3)C(=O)C2=CN1C1CC1 (stereo not drawn),-2%,-12%,?,-5%,-24%,0%
N#Cc1nc(/C=C/c2ccc(F)cc2)oc1N1CCCCCC1,-27%,.,?,.,?,-26%
Cc1ccc(Nc2ncnc(Cl)c2N)cc1,-17%,12%,-25%,7%,-22%,1%
COc1cc(S(=O)(=O)NCc2ccncc2)c(OC)cc1Br,-1%,-3%,?,-2%,13µM*,32%
CN1c2ccccc2-c2ccccc2S1(=O)=O,?,13%,32µM*,1%,?,-2%
O=C(C1CCC(Cn2c(=O)c3sccc3n(Cc3cccc(F)c3)c2=O)CC1)N1CCOCC1 (stereo not drawn),-21%,.,?,.,16µM*,-23%
CC(=O)Nc1ccc2nc(NS(=O)(=O)c3ccc(C)cc3)sc2c1,4%,5%,4%,-1%,-1%,0%
COc1ccc(CCn2c(C)cc(C(=O)CCl)c2C)cc1OC,?,?,6.5µM*,?,5.2µM*,-108%
COc1ccc(-c2nc(SCC(=O)NCCc3ccc(OC)c(OC)c3)n[nH]2)cc1,-8%,.,-8%,.,-15%,-1%
COC(=O)C1=CN(c2ccc(F)cc2)C=C(C(=O)OC)C1c1ccc(O)cc1,0%,-13%,6%,?,16µM*,0%
CC(C)C(=O)NC(c1ccco1)c1ccc2cccnc2c1O (stereo not drawn),-23%,4.1µM*,3.3µM*,?,4.6µM*,-18%
Cn1c(=O)n(CCO)c(=O)c2c1nc(Br)n2Cc1ccccc1,-3%,-9%,-23%,-8%,?,7%
CC(C)(C)NS(=O)(=O)c1ccc(OCC(=O)NCCC2=CCCCC2)cc1,-4%,-1%,?,-8%,-26%,-15%
Cc1ccc2cc(CN(CC3CCCO3)C(=O)Nc3ccccc3F)c3nnnn3c2c1 (stereo not drawn),-5%,13%,-3%,14%,?,-1%
CC(=O)OC1CCC2(C)C(=CCC3C2CCC2(C)C3C[C@@H]3O[C@]32C(C)=O)C1 (stereo partly drawn),.,.,13%,.,3%,.
CSCCC(C(=O)Nc1c(C)cccc1C)N1CCN(c2ccc(F)cc2)CC1 (stereo not drawn),?,15%,?,-5%,21µM*,-67%
CCOC(=O)c1cnc(-n2nc(C)cc2C)nc1N(C)C,0%,13%,?,11%,?,-8%
CC(C)(C)c1ccccc1OCC(=O)NCc1ccccc1,-17%,2%,?,-3%,?,-32%
SMILES,TGFb inhibitor,HT1080NT lethal,DT40 TDP1 CPT,HT1080 IDH1KD tx,TDP1 cell noCPT,HepG2 tox
CCOc1ccc2c(c1)C(C)=CC(C)(C)N2S(=O)(=O)c1ccc(NC(C)=O)cc1,?,3.7µM*,1µM*,1.8µM*,1.3µM*,-5%
O=C(NC(=S)Nn1cnnc1)c1cccc(Br)c1,-1%,-6%,2%,-4%,-5%,4%
O=C(CSc1nc2ccccc2c(=O)n1Cc1ccco1)N1CCN(c2ccccc2)CC1,0%,4%,?,-2%,26µM*,-4%
CSc1ccc(CN2CCC(CO)(Cc3ccc(Cl)cc3)CC2)cc1,22µM*,?,?,-23%,18µM*,-156%
CCCC(=O)N(c1ccc(OCC)cc1)S(=O)(=O)c1ccc2c3c(cccc13)C(=O)N2C,-12%,1%,15µM*,13%,13µM*,-25%
O=C(Nc1nc2ccccc2n1CCN1CCOCC1)c1cn(-c2ccccc2)nc1-c1ccccc1,-13%,?,18µM*,?,18µM*,-11%
O=C(c1cncc(Br)c1)N1CCN(S(=O)(=O)c2ccc3ccccc3c2)CC1,-24%,8%,-11%,1%,-10%,2%
Nc1ccc2nc(-c3ccc(Cl)cc3)[nH]c2c1,?,23µM*,2.9µM*,21µM*,4.6µM*,13µM*
CN1CCN(c2ccc(S(=O)(=O)N3CCOCC3)cc2NC(=O)COc2ccc(F)cc2Cl)CC1,0%,1%,26µM*,13%,?,120%
c1ccc(Cn2nnc3c(N4CCC5(CC4)OCCO5)ncnc32)cc1,0%,-4%,-18%,-13%,?,-3%
COc1ccc(OC)c(CNc2ncc(-c3ccc(Cl)cc3)n2C)c1,5%,.,16µM*,.,16µM*,-15%
O=C1c2ccccc2C(=O)N1N(c1ccccc1)c1ccccc1,-6%,0%,-20%,-1%,3%,-5%
CCOC(=O)/C(C(C)=O)=C1\OC(=O)c2ccccc21,11%,6%,-15%,-20%,-4%,0%
CCOc1ccc(Cn2nnc(C(=O)NCCc3ccccc3)c2N)cc1,0%,-1%,1%,3%,-8%,-21%
COc1ccc(-c2[nH]ncc2CN(C)Cc2nonc2C)c(OC)c1,-3%,-1%,-4%,0%,-5%,-33%
Cc1ccc(NCC(=O)N/N=C/c2c[nH]c3ccccc23)cc1,?,-15%,19%,-13%,-1%,-2%
